# Data as given in PubChem BioAssay AID765 (NMMLSC, 2007).
# Active and inactive are the calls of the source. Rule as the data show it: active = inhibition above about 31%; inactive = the rest.
# Target: N-formyl peptide receptor 2 (Homo sapiens) (UniProt P25090)
# Experiment: FPRL1 fluorescent ligand binding inhibitors, cell-based, flow cytometry, single concentration (AID 765)
# Details: FPRL1-expressing cells, hits give high values; at 5.1 µM unless noted
# N-formyl peptide receptor 2 (Homo sapiens), sequence (P25090 whole entry, looked up): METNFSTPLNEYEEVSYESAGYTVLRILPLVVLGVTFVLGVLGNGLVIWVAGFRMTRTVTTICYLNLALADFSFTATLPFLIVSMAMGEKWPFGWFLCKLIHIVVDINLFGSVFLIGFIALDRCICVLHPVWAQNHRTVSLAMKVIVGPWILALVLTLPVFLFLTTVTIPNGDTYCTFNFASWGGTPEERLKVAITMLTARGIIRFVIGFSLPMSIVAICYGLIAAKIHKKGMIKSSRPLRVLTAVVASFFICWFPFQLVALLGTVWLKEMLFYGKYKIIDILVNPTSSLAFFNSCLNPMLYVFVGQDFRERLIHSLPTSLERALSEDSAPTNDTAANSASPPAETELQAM
row,SMILES,inhibition
1,COc1ccc(-c2cn3cccnc3n2)cc1NC(=O)c1cccc(Br)c1,0.7% [at 5.3 µM] (inactive)
2,O=C(O)CCC(=O)N1CCN(c2nc(-c3ccccc3)c3ccccc3n2)CC1,-3.2% [at 5.7 µM] (inactive)
3,CC(=O)N1CCN(c2nc(-c3ccccc3)c3ccccc3n2)CC1,-11.2% [at 6.7 µM] (inactive)
4,COc1ccc(-c2cn3cccnc3n2)cc1NC(=O)c1ccc(C(C)(C)C)cc1,-1% [at 5.6 µM] (inactive)
5,CCN1CCN(c2nc(-c3cccc(Cl)c3)c3c(n2)-c2ccccc2OC3)CC1,-10.9% [at 5.5 µM] (inactive)
6,COc1cccc(-c2cc(C(F)(F)F)nc(N3CCN(C)CC3)n2)c1,-18% [at 6.3 µM] (inactive)
7,CCOC(=O)N1CCN(c2nc(-c3cccc(OC)c3)cc(C(F)(F)F)n2)CC1,-16.3% [at 5.4 µM] (inactive)
8,COc1ccc(-c2cn3cccnc3n2)cc1NC(=O)c1ccc(C(F)(F)F)cc1,-3.6% [at 5.4 µM] (inactive)
9,O=C(c1ccccc1)N1CCN(c2nc(-c3ccccc3)c3ccccc3n2)CC1,-1.3% [at 5.6 µM] (inactive)
10,COc1ccc(-c2cn3cccnc3n2)cc1NC(=O)c1ccco1,-8.1% [at 6.7 µM] (inactive)
11,CCOC(=O)N1CCN(c2nc(-c3ccc(Cl)cc3)cc(C(F)(F)F)n2)CC1,-12% [at 5.4 µM] (inactive)
12,O=C(O)CCC(=O)N1CCN(c2nc(-c3ccccc3)c3cc([N+](=O)[O-])ccc3n2)CC1,3.6% (inactive)
13,Clc1cccc(-c2nc(N3CCN(c4ccccc4)CC3)nc3c2COc2ccccc2-3)c1,-0.8% [at 4.9 µM] (inactive)
14,O=C(O)CCC(=O)N1CCN(c2nc(-c3ccccc3)c3cc(Br)ccc3n2)CC1,-3.9% [at 4.7 µM] (inactive)
15,COc1ccc(C2CC(=O)c3cnc(N4CCN(Cc5ccc6c(c5)OCO6)CC4)nc3C2)c(OC)c1 (stereo unspecified),-2.7% [at 4.4 µM] (inactive)
16,Clc1cccc(-c2nc(N3CCN(Cc4ccccc4)CC3)nc3c2COc2ccccc2-3)c1,0.5% [at 4.7 µM] (inactive)
17,FC(F)(F)c1cc(-c2cccs2)nc(N2CCN(C(c3ccccc3)c3ccccc3)CC2)n1,-11% [at 4.6 µM] (inactive)
18,Cc1ccc2nc(N3CCN(C(=O)CCCC(=O)O)CC3)nc(-c3ccccc3)c2c1,1.1% [at 5.3 µM] (inactive)

row,SMILES,inhibition
1,CC1(C)CC(=O)c2cnc(N3CCN(Cc4ccc5c(c4)OCO5)CC3)nc2C1,-3.3% [at 5.6 µM] (inactive)
2,O=C(O)/C=C/C(=O)N1CCN(c2nc(-c3ccccc3)c3ccccc3n2)CC1,6.6% [at 5.7 µM] (inactive)
3,COc1cccc(-c2cc(C(F)(F)F)nc(N3CCN(c4ccccc4OC)CC3)n2)c1,-10.4% [at 5 µM] (inactive)
4,COc1ccc(-c2cn3cccnc3n2)cc1NC(=O)c1cccc(Cl)c1,25.4% [at 5.9 µM] (inactive)
5,CN1CCN(c2nc(-c3ccccc3)c3cc(Cl)ccc3n2)CC1,-15% [at 6.6 µM] (inactive)
6,COc1ccc(-c2cn3cccnc3n2)cc1NC(=O)CCc1ccccc1,16% [at 6 µM] (inactive)
7,CCCC(=O)Nc1cc(-c2cn3cccnc3n2)ccc1OC,2.2% [at 7.2 µM] (inactive)
8,CC(C)(C)OC(=O)N1CCN(c2nc(-c3ccccc3)c3cc([N+](=O)[O-])ccc3n2)CC1,14.7% (inactive)
9,O=C(c1cccc(F)c1)N1CCN(c2nc(-c3ccc(F)cc3)cc(C(F)(F)F)n2)CC1,2.3% [at 5 µM] (inactive)
10,COc1ccc(-c2cn3cccnc3n2)cc1NC(=O)c1cc(C)cc(C)c1,4.9% [at 6 µM] (inactive)
11,CCCCOc1ccc(C(=O)Nc2cc(-c3cn4cccnc4n3)ccc2OC)cc1,1.7% [at 5.3 µM] (inactive)
12,O=C(O)CCC(=O)N1CCN(c2nc(-c3ccccc3Cl)c3cc(Br)ccc3n2)CC1,-2% [at 4.4 µM] (inactive)
13,Cc1ccc(C(=O)N2CCN(c3nc(-c4ccccc4)c4cc(Br)ccc4n3)CC2)cc1,18% [at 4.6 µM] (inactive)
14,COc1ccc(-c2cn3cccnc3n2)cc1NC(=O)Cc1ccccc1,31.2% [at 6.2 µM] (active)
15,O=C(O)C1CC=CCC1C(=O)N1CCN(c2nc(-c3ccccc3Cl)c3cc(Br)ccc3n2)CC1 (stereo unspecified),-6.7% [at 4 µM] (inactive)
16,COc1cccc(-c2cc(C(F)(F)F)nc(N3CCN(C(c4ccccc4)c4ccccc4)CC3)n2)c1,-3.9% [at 4.4 µM] (inactive)
17,CCN1CCN(c2nc(-c3ccc(Cl)cc3)cc(C(F)(F)F)n2)CC1,-7.7% [at 6 µM] (inactive)
18,Cc1ccc(-c2cn3cccnc3n2)cc1NC(=O)C(C)C,-3.4% [at 7.6 µM] (inactive)
